BCR signal inh – qHTS Assay to Find Inhibitors of Chronic Active B-Cell Receptor Signaling; ABC-DLBCL IkBa-CBG/CBR reporter, luminescence ratio, 4 h; 340,000 compounds, 0.05% hits; Potency, µM (highest dose often 46.1 µM), for inactives: top-dose activity change, negative = inhibition, hits mostly inhibitors; active means well fitted inhibition curve with a large enough effect in the signal ratio, with a control signal flat, not every such curve was filed as active; inconclusive means small, poorly fitted or top-dose-only effect, or effect the other way, or a change in a side signal; the % refers to the signal ratio;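 further: plate controls were basal doxycycline-induced cells for no effect and cells given 10 µM MG132 for full effect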
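Concentration-response series (up to 46 uM) were applied to TMD8 dual-reporter cells for 4 h at 37C with doxycycline. Green/red ratio, after filter-overlap correction, defined %Activity; red signal alone was normalised to basal cells and zero luminescence.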
Integrin act MD – qHTS for Activators of Integrin-Mediated Alleviation for Muscular Dystrophy. AID 624291, 2012. alpha7betagal myoblasts, beta-gal FDG fluorescence, 48 h. Potency, µM (doses to about 38.3 µM), without a hit: at the highest dose activation, usual class: activators. 350,000 compounds, 0.064% hits;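 further: 100% = response of the positive control SU9516; nearly all actives have a fitted effect of over 60% in size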
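alpha7betagal+/- myoblasts (passage 13, 250/well) treated 48 h at 37C with compounds at 1:260 dilution of DMSO stock. Lysed, then beta-galactosidase activity read as FDG fluorescence (ex 480/em 540) after 30 min, with pre-read for autofluorescence.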
Gal4-VP16 FLuc – VP16 counterscreen qHTS for inhibitors of ROR gamma transcriptional activity; Drosophila S2 Gal4-VP16 UAS-luciferase, luminescence, 20 h; Potency, µM (highest dose often 53.6 µM), for the others: at the top dose activity, negative = inhibition, most hits filed as inhibitors; 310,000 compounds, 3.5% hits; AID 2546, 2010;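 further: Gal4-VP16 expression switched on by copper sulfate through the metallothionein promoter; on the % scale 0 is the no-effect control and ±100 the full control effect; nearly all actives have a fitted effect of over 50% in size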
RORg inh – qHTS for inhibitors of ROR gamma transcriptional activity | Nuclear receptor ROR-gamma (Mus musculus), P51450 | Drosophila S2 Gal4-RORgamma UAS-luciferase reporter, 20 h | Potency, µM (doses to about 53.6 µM), for inactives: at the top dose activity change, negative = inhibition, hits mostly inhibitors | 310,000 compounds, 5.4% hits; further: on the % scale 0 is the no-effect control and ±100 the full control effect; nearly all actives have a fitted effect of over 60% in size
Target sequence (P51450 whole entry, looked up, the tested form may be a part): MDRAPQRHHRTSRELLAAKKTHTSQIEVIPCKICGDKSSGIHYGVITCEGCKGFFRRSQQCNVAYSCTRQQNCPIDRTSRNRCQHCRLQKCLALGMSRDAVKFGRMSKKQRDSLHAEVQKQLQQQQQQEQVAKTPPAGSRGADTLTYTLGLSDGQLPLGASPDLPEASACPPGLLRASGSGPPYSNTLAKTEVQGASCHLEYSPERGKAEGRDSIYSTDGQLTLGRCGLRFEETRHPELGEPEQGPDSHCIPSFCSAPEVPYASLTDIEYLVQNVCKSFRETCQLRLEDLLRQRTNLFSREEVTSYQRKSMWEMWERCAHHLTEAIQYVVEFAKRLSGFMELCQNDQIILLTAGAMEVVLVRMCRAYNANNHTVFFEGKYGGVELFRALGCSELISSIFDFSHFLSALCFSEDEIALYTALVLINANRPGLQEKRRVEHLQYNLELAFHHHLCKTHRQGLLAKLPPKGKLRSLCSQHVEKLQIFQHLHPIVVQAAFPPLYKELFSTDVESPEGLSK
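Luciferase reporter read in Schneider cells carrying Gal4-RORγ (mouse) and UAS-Photinus luciferase; cells given compound 1 h before 700 uM copper sulfate induction, then incubated 20 h at ambient temperature.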
uPA generation – qHTS for Inhibitors of Cell Surface uPA Generation. Potency, µM (top dose mostly 38.3 µM), for inactives: top-dose activity change, negative = inhibition, most hits filed as inhibitors. 330,000 compounds, 0.31% hits. cell surface uPA generation assay, qHTS; active means well fitted inhibition curve with a large enough effect; inconclusive means small, poorly fitted or top-dose-only effect; inactive means no such curve, though single readings can be large or run the other way; tested in mouse RAW 264.7 cells; further: on the % scale 0 is the no-effect control and ±100 the full control effect; nearly all actives have a fitted effect of over 55% in size
Mito fusion yeast – qHTS Assay for Small Molecule Inhibitors of Mitochondrial Division or Activators of Mitochondrial Fusion; 320,000 compounds, 0.23% hits; Potency, µM (highest dose often 46.1 µM), for inactives: top-dose growth rescue (activation), most hits filed as activators; S. cerevisiae fusion-defective mutant growth rescue, CellTiterGlo 48 h; further: % of control where 0% means no effect; nearly all actives have a fitted effect of over 45% in size
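Read-out: ATP-based luminescence (CellTiterGlo, 10 min ambient) reporting growth of fusion-defective ts yeast after 48 hours at 37C on glycerol/ethanol YPEG medium in the presence of compound.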
The depositor's hits bear a star; ? = inconclusive; nt = not tested or not shown; [ ] = dose if it differs, or a comment. Most compounds without a hit are left out; they make up all but 5.5% or so of the library. Unless noted, the call rests on the fitted dose curve; in most records, active means well fitted curve in the direction sought with a large enough effect; inconclusive means small, poorly fitted or top-dose-only effect, or another doubt; inactive means no such curve, though single readings can be large; an effect the other way counts as inactive or inconclusive. Potency means the concentration at half of the fitted maximal effect.

SMILES	BCR signal inh	Integrin act MD	Gal4-VP16 FLuc	RORg inh	uPA generation	Mito fusion yeast
COc1cccc(CSc2nc3ccccc3[nH]2)c1	-8%	14%	?	?	8.9µM*	6%
NNC(=S)Nc1ccc(C(F)(F)F)cc1Cl	0%	4%	?	11µM*	15%	-5%
Cc1cccc(CN2CC34C=CC(CC3S2(=O)=O)O4)c1 (stereo not given)	nt	nt	?	33%	nt	nt
Cc1ccc(CC(=O)c2ccc(Cl)cc2)cc1	?	5%	22%	15%	0%	2%
Cc1cccc(NC(=S)/N=C(\N)Nc2nc(C)c3cc(C)ccc3n2)c1	-16%	6%	4.5µM*	7.1µM*	-4%	18%
CCCCS/C(=C(/C#N)C(N)=O)c1cc2c([nH]1)CCCC2	?	-63%	3%	18%	-12%	13µM*
CC(C)CC(=O)NC(=S)Nc1nc(-c2cccc3ccccc23)cs1	12%	-8%	13µM*	3.2µM*	-1%	-4%
COc1ccc(S(=O)(=O)N(NC2=NS(=O)(=O)c3ccccc32)C(=O)C(C)C)cc1	4%	2.5µM*	-5%	5%	-9%	-6%
O=C(N/N=C/c1ccccn1)c1cc(-c2ccc(Cl)s2)[nH]n1	1%	8%	-7%	?	-11%	8%
COc1cc(OC)c(-c2oc3ccccc3c(=O)c2O)c(OC)c1	nt	-23%	nt	nt	-7%	nt
COc1ccccc1NC(=O)N1CCC(c2nc3cc(C)c(C)cc3[nH]2)CC1	18µM*	33%	-20%	10%	-11%	8%
Cc1cccc(/C=N/NC(=O)c2c(-c3ccccc3)noc2C)c1O	-15%	-9%	6.3µM*	4µM*	-6%	-1%
S=C(Nc1ccc(Cl)cc1)NN1CCOCC1	-11%	1%	?	11µM*	3%	-7%
COc1cc(NC(=O)CSc2nc3nc(C)c(Cc4ccccc4)c(C)n3n2)cc(OC)c1OC	1%	nt	nt	nt	nt	nt
O=C(COc1ccc(F)cc1)N/N=C/c1cccc2cccnc12	nt	-35%	nt	nt	?	nt
O=C(N/N=C/c1cc(Br)ccc1O)Nc1ccccc1	0%	-9%	11µM*	2.5µM*	-9%	11%
COP1(=O)CC(O)C(O)C(COCc2ccccc2)O1 (stereo not given)	nt	nt	-6%	-17%	nt	nt
CCOC(=O)Cc1csc(NC(=S)NC(=O)CC(C)C)n1	?	15%	?	11µM*	-1%	-5%
CCN(C(=O)c1ccc(C(C)(C)C)cc1)c1nnc(Cn2nnc3ccccc32)s1	?	-33%	5.6µM*	?	-9%	18%
CC(CCc1ccccc1)NC(=O)CCC1CCCC1 (stereo not given)	nt	-5%	nt	nt	-1%	nt
CCC(=O)c1ccc(OCCSc2ncccn2)cc1	?	-6%	-6%	11µM*	-8%	9%
Cn1cc(Cl)c(-c2n[nH]c(=S)n2C2CCCCC2)n1	-27%	2%	?	6.3µM*	-3%	-1%
CC(C)CCOc1cccc(OCC(=O)Nc2ccncc2)c1	-4%	-45%	8.9µM*	?	2%	-58%
COc1ccc(Cc2n[nH]c(=S)n2C)cc1Br	-5%	17%	-7%	38%	-1%	6%
S=c1[nH]nc(CCSCc2ccccc2)n1-c1ccccc1	-1%	3%	1%	2.8µM*	0%	4%
SMILES	BCR signal inh	Integrin act MD	Gal4-VP16 FLuc	RORg inh	uPA generation	Mito fusion yeast
NC(=O)C1Cc2ccccc2CN1S(=O)(=O)c1ccc(Cl)s1 (stereo not given)	-1%	-2%	-9%	7%	-2%	11%
O=C(NC(=S)Nc1ccccc1N1CCN(C(=O)c2ccccc2)CC1)c1ccccc1F	4%	-45%	?	13µM*	-5%	10%
O=C(NC(=S)Nc1ccccc1Br)C1CCC1	?	0%	5µM*	3.2µM*	-1%	-2%
COc1ccccc1CCN=C(N)NS(=O)(=O)c1ccc(C)c(C)c1	0%	-7%	-8%	1%	-2%	-6%
Cc1ccc(Cn2c(Cc3ccccc3)nc3ccccc32)cc1	8%	1%	?	8.9µM*	-8%	-6%
CCN(CC(=O)Nc1ccc2c(c1)OCO2)Cc1nc2ccccc2c(=O)[nH]1	-2%	1%	7.1µM*	2.5µM*	0%	5%
COc1ccc(CCN2CC(C(=O)NCc3cn(C)nc3C)CCC2=O)cc1 (stereo not given)	nt	14%	nt	nt	nt	nt
Cc1cc(C)n(-c2ccccc2[N+](=O)[O-])n1	0%	14%	-9%	-17%	0%	-1%
CSc1nnc(SCC(=O)Nc2ccc3[nH]c(=O)[nH]c3c2)s1	5%	8%	nt	nt	-20%	1%
Cc1ccc(-n2nnnc2SCC(=O)NCC2(N3CCOCC3)CCCCC2)c(C)c1	7%	5%	nt	nt	0%	-3%
COc1cccc(Nc2ncc3nc(CCc4ccccc4)c(=O)n(C4CC4)c3n2)c1	nt	nt	-9%	3%	nt	nt
CCOC(=O)C1CCN(CC(=O)Nc2c(C(=O)OC)[nH]c3ccc(Cl)cc23)CC1	?	-51%	10µM*	?	-4%	15%
NS(=O)(=O)c1ccc(NC(=S)Nc2nn(Cc3ccc(Cl)cc3Cl)cc2Cl)cc1	-16%	-3%	6.3µM*	6.3µM*	2%	-1%
C/C(=N\NC(N)=O)c1ccc(-n2ccnc2)cc1	2%	25%	-8%	36%	4%	9%
CC(Oc1ccc(Cl)cc1)C(=O)Nc1ccc(S(=O)(=O)Nc2nccs2)cc1 (stereo not given)	?	-36%	-6%	47%	-3%	6%
CNC(=S)Nc1ccc(Nc2ccccc2)cc1	-5%	-13%[7.66 µM]	-2%	11µM*	nt	-12%

Bioassay records as filed in PubChem BioAssay.
